High-throughput results (PubChem BioAssay)
Rv3671c protease = Rv3671c serine protease inhibitors, primary screen, biochemical, fluorescence polarization, M. tuberculosis H37Rv. actives 0.048% (n = 320,000). AID 2606, 2010. inhibition, % at 5.96 µM. P9WHR9; in the data active = inhibition above about 38%;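 note: extracellular domain of Rv3671c used as enzyme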
UGM FP inh = M. tuberculosis UGM enzyme inhibitors, primary screen, biochemical, fluorescence polarization, single point; UDP-galactopyranose mutase (Mycobacterium tuberculosis (strain ATCC 25618 / H37Rv)), …; purified UGM, fluorescence polarization probe displacement; inhibition, % at 10 µM; actives 0.06% (n = 320,000); AID 504406, 2011; in the data active = inhibition above about 10%, passing the limit was not always enough; inconclusive = no clear call, values can overlap the other calls
GDH-TPI counter-1 = GDH-TPI coupling enzyme inhibitors, primary screen, artefact control for M. tuberculosis FBA inhibitor project, biochemical, absorbance, full deck | inhibition, % at 4.8 µM | GDH-TPI coupled enzyme counterscreen, NADH absorbance | actives 1.2% (n = 360,000); in the data active = inhibition above about 30%
RecA intein inh = Mtb RecA intein splicing inhibitors, primary screen, biochemical, fluorescence, HTS. Protein RecA (Mycobacterium tuberculosis (strain ATCC 25618 / H37Rv)), P9WHJ3. cell-free RecA intein splicing. inhibition, % (concentration not given with the values). actives 0.75% (n = 290,000); in the data active = inhibition above about 30%; inconclusive = no clear call, values can overlap the other calls
Mtb bLac sens = beta-lactam sensitization of Mtb H37Rv, H37Rv. M. tuberculosis H37Rv growth with meropenem, percent inhibition. inhibition, % at 25 µM. actives 0.27% (n = 330,000). AID 434955, 2010;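 note: growth measured after seven days incubation then overnight dye step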
FBA Mtb inh = Mtb FBA enzyme inhibitors, primary screen, biochemical, fluorescence, strain H37Rv; purified M. tuberculosis FBA, fluorescence read-out; inhibition, % at 1 µM; actives 2.3% (n = 360,000); AID 588726, 2011; in the data active = inhibition above about 27%
Target sequence (P9WQA3 whole entry, looked up): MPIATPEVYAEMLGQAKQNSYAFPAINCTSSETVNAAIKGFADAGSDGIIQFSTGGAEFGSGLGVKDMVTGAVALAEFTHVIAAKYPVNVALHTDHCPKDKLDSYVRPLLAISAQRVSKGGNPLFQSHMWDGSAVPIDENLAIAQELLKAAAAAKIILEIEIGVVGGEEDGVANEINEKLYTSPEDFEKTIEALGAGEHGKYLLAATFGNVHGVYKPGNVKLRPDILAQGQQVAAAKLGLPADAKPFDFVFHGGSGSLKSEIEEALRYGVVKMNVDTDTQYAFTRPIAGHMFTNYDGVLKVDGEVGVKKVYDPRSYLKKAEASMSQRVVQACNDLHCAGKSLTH
Mtb FBA inh conf = M. tuberculosis aldolase blockers, biochemical, fluorescence, strain H37Rv, confirmation. purified M. tuberculosis FBA, fluorescence read-out. actives 78% (n = 5,600). shares compounds with FBA Mtb inh. inhibition, % at 1 µM; in the data active = inhibition above about 27%
GDH-TPI counter-2 = GDH-TPI coupling enzyme inhibitors, artefact control for M. tuberculosis FBA inhibitor project, biochemical, fluorescence, high throughput; inhibition, % at 1 µM; GDH-TPI coupled enzyme counterscreen; actives 81% (n = 5,600); shares compounds with FBA Mtb inh; in the data active = inhibition above about 10%
GDH-TPI dose = GDH-TPI coupling enzyme inhibitors, dose response, artefact control for M. tuberculosis FBA inhibitor project, biochemical, fluorescence, IC50; actives 79% (n = 170); IC50, µM; GDH-TPI coupled enzyme assay, artifact counterscreen; shares compounds with FBA Mtb inh
A number is an active result. In the library only some 4% were active in any assay of this set; here they are far more common. Unless noted, the rule behind the calls is not given here.

How did CC(=O)Nc1ccc(CCNC(=O)c2ccc3ccccc3c2O)cc1 do in these assays?
GDH-TPI counter-1: inactive; FBA Mtb inh: 32; Mtb FBA inh conf: active; GDH-TPI counter-2: 149

What do the screens show for `Cc1nc2scc(C)n2c(=O)c1S(=O)(=O)NCC1CCN(Cc2ccc(F)cc2)CC1`?
Rv3671c protease: inactive; UGM FP inh: inactive; GDH-TPI counter-1: inactive; RecA intein inh: inactive; Mtb bLac sens: inactive; FBA Mtb inh: 31.8; Mtb FBA inh conf: 121.5; GDH-TPI counter-2: 90.5

What do the screens show for `CCCN1C(=O)c2ccccc2NC1c1ccc(Cl)cc1` (configuration not stated)?
Rv3671c protease: inactive; UGM FP inh: inactive; GDH-TPI counter-1: inactive; RecA intein inh: inactive; Mtb bLac sens: inactive; FBA Mtb inh: 60; Mtb FBA inh conf: 132; GDH-TPI counter-2: 107

What do the screens show for `CCCCNC(=O)CCc1c(C)nc2c(c(C)nn2-c2ccccc2)c1C`?
UGM FP inh: inactive; GDH-TPI counter-1: inactive; RecA intein inh: inactive; Mtb bLac sens: inactive; FBA Mtb inh: inactive

What do the screens show for `CCCN1C(=O)c2ccccc2NC1c1ccc(C)cc1` (configuration not stated)?
Rv3671c protease: inactive; UGM FP inh: inactive; GDH-TPI counter-1: inactive; RecA intein inh: inactive; Mtb bLac sens: inactive; FBA Mtb inh: 78; Mtb FBA inh conf: inactive; GDH-TPI counter-2: inactive

How did CCOC(=O)C1=C(COC(=O)c2cccc(NC(C)=O)c2)NC(=O)NC1C (configuration not stated) do in these assays?
Rv3671c protease: inactive; UGM FP inh: inactive; GDH-TPI counter-1: inactive; RecA intein inh: inactive; Mtb bLac sens: inactive; FBA Mtb inh: inactive

How did CC1CCN(C(=O)COC(=O)c2c[nH]c3ccccc23)CC1 do in these assays?
GDH-TPI counter-1: inactive; FBA Mtb inh: inactive

Results for Cc1c(C)c2c(OCC(=O)NCc3ccncc3)cc3c(c2oc1=O)CCC(C)(C)O3 ?
Rv3671c protease: inactive; UGM FP inh: inactive; GDH-TPI counter-1: inactive; RecA intein inh: inactive; Mtb bLac sens: inactive; FBA Mtb inh: 31; Mtb FBA inh conf: active; GDH-TPI counter-2: active

What do the screens show for `C=CCN(C(=O)COc1ccccc1)c1nnc(-c2ccncc2)s1`?
Rv3671c protease: inactive; UGM FP inh: inactive; GDH-TPI counter-1: inactive; RecA intein inh: inactive; Mtb bLac sens: inactive; FBA Mtb inh: 41; Mtb FBA inh conf: 95; GDH-TPI counter-2: 70

Results for O=C(Nc1ncn[nH]1)c1ccccc1O ?
Rv3671c protease: inactive; UGM FP inh: inactive; GDH-TPI counter-1: inactive; RecA intein inh: inactive; Mtb bLac sens: inactive; FBA Mtb inh: 55.7; Mtb FBA inh conf: active; GDH-TPI counter-2: active

What do the screens show for `COc1ccc(NC(=O)C2(C)Cc3c(-c4ccc(N(C)C)cc4)ccnc3O2)cc1` (configuration not stated)?
GDH-TPI counter-1: inactive; FBA Mtb inh: 33; Mtb FBA inh conf: 104; GDH-TPI counter-2: 91

How did CCCCn1c(NC(=O)c2ccc(Br)o2)c(C(=O)OCC)c2nc3ccccc3nc21 do in these assays?
Rv3671c protease: inactive; UGM FP inh: inactive; GDH-TPI counter-1: inactive; RecA intein inh: inactive; Mtb bLac sens: inactive; FBA Mtb inh: 58; Mtb FBA inh conf: active; GDH-TPI counter-2: 179

How did Cc1ccc2nc(-c3ccsc3)c(NC3CCCC3)n2c1 do in these assays?
Rv3671c protease: inactive; UGM FP inh: inactive; GDH-TPI counter-1: inactive; RecA intein inh: inactive; Mtb bLac sens: inactive; FBA Mtb inh: 27.7; Mtb FBA inh conf: inactive; GDH-TPI counter-2: 13.9

What do the screens show for `Nc1nc(Nc2ccccc2)nc(NCc2ccco2)c1[N+](=O)[O-]`?
Rv3671c protease: inactive; UGM FP inh: inactive; GDH-TPI counter-1: inactive; RecA intein inh: inactive; Mtb bLac sens: inactive; FBA Mtb inh: inactive
